Reference: PubChem BioAssay AID1159580 (chemical genetic matrix, 2015)
Where “and” joins values, the source holds several entries; their conditions need not be identical. Equal values may be shown once. Hit rate of the full screen: of about 5,500 compounds, about 2,000 (36%) were called active. Another 18% or so got no clear call; they are omitted. No stated cut-off is given here; in the data, active means normalized growth mostly below about 0.91 (no sharp cut-off); inconclusive means no clear call, values can overlap the other calls; inactive means mostly above about 0.92. Some of the results follow.

Assay: chemical genetic growth profiling, strain panel (AID 1159580);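 further: tested at 20 µM; growth read once vehicle control cultures reached saturation at 30 °C; 1 = growth at the plate median or of vehicle wells; lower values mean less growth of the strain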
Conditions: S. cerevisiae deletion strains, growth OD

Measured: normalized growth

COc1ccc(-c2cc(=O)c3cc(OC)ccc3o2)cc1
active: locus YAL030W, strain snc1, hits give low values 0.928 | locus YBR009C, strain hhf1, hits give low values 0.902 | locus YCL011C, strain gbp2, hits give low values 0.887 | locus YDR392W, strain spt3, hits give low values 0.571 | locus YEL037C, strain rad23, hits give low values 0.921 | locus YER155C, strain BEM2 (second series), hits give low values 0.771 | locus YGL253W, strain hxk2, hits give low values 0.894 | locus YHR142W, strain chs7, hits give low values 0.84 | locus YJL164C, strain tpk1, hits give low values 0.912 | locus YLL026W, hits give low values 0.926 | locus YLR320W, strain mms22, hits give low values 0.869 | locus YNL071W, strain lat1, hits give low values 0.831 | locus YOR270C, strain vph1, hits give low values 0.676 | locus YOR290C, strain snf2, hits give low values 0.849
inactive: locus YAL013W, strain DEP1, hits give low values 0.982 | locus YAL021C, strain ccr4, hits give low values 0.964 | locus YAL026C, strain drs2, hits give low values 0.922 | locus YBL061C, strain skt5, hits give low values 0.937 | locus YBR021W, strain FUR4, hits give low values 0.908 | locus YBR023C, strain chs3, hits give low values 0.916 | locus YBR171W, strain sec66, hits give low values 0.95 | locus YBR229C, strain ROT2, hits give low values 0.999 | locus YBR231C, strain swc5, hits give low values 0.939 | locus YBR279W, strain paf1, hits give low values 0.944 | locus YCL016C, strain dcc1, hits give low values 0.944 | locus YCL029C, strain bik1, hits give low values 0.987 | locus YCL061C, strain MRC1, hits give low values 0.96 | locus YCL069W, strain vba3, hits give low values 0.945 | locus YCR088W, strain abp1, hits give low values 0.94 | locus YDL005C, strain med2, hits give low values 0.949 | locus YDL035C, strain GPR1, hits give low values 0.977 | locus YDL040C, strain nat1, hits give low values 0.95 | locus YDL074C, strain BRE1, hits give low values 0.918 | locus YDL101C, strain DUN1, hits give low values 0.983 | locus YDL134C, strain PPH21, hits give low values 1.04 | locus YDL185W, strain tfp1, hits give low values 0.946 | locus YDL192W, strain arf1, hits give low values 0.978 | locus YDR001C, strain nth1, hits give low values 0.942 | locus YDR069C, strain doa4, hits give low values 0.948 | locus YDR101C, strain arx1, hits give low values 0.946 | locus YDR137W, strain rgp1, hits give low values 0.883 | locus YDR150W, strain NUM1, hits give low values 0.983 | locus YDR159W, strain sac3, hits give low values 0.925 | locus YDR162C, strain NBP2, hits give low values 1.01 | locus YDR195W, strain ref2 1.04 | locus YDR297W, strain sur2, hits give low values 0.955 | locus YDR318W, strain mcm21, hits give low values 1.02 | locus YDR334W, strain swr1, hits give low values 0.931 | locus YDR335W, strain msn5, hits give low values 0.962 | locus YDR388W, hits give low values 1 | locus YDR502C, strain sam2, hits give low values 0.968 | locus YEL003W, strain gim4, hits give low values 0.956 | locus YEL061C, strain CIN8 (second series), hits give low values 0.93 | locus YEL061C, strain CIN8, hits give low values 1.01 | locus YER015W, strain faa2, hits give low values 0.969 | locus YER016W, strain bim1, hits give low values 0.954 | locus YER110C, hits give low values 0.974 | locus YER111C, strain swi4, hits give low values 0.943 | locus YER155C, strain BEM2, hits give low values 0.985 | locus YER167W, strain BCK2, hits give low values 0.997 | locus YFR010W, strain ubp6, hits give low values 0.906 | locus YGL078C, strain dbp3, hits give low values 0.995 | locus YGL086W, strain mad1, hits give low values 0.938 | locus YGL167C, strain pmr1, hits give low values 0.924 | locus YGL173C, strain kem1, hits give low values 0.947 | locus YGL227W, strain vid30, hits give low values 0.947 | locus YGL240W, strain doc1, hits give low values 0.892 | locus YGL248W, strain PDE1, hits give low values 1.01 | locus YGR078C, strain PAC10, hits give low values 0.988 | locus YGR135W, strain pre9, hits give low values 1.01 | locus YGR229C, strain SMI1, hits give low values 0.961 | locus YGR252W, strain gcn5, hits give low values 1.04 | locus YHR013C, strain ard1, hits give low values 0.972 | locus YHR027C, strain rpn1, hits give low values 0.949 | locus YHR030C, strain SLT2, hits give low values 0.998 and 0.956 | locus YHR079C, strain IRE1 (second series), hits give low values 0.997 | locus YHR079C, strain IRE1, hits give low values 0.928 | locus YHR094C, strain hxt1, hits give low values 1.01 | locus YHR129C, strain ARP1, hits give low values 0.985 | locus YHR200W, strain rpn10, hits give low values 0.985 | locus YIL066C, strain RNR3, hits give low values 0.999 | locus YIL073C, strain SPO22, hits give low values 0.973 | locus YIL125W, strain kgd1, hits give low values 0.99 | locus YIR030C, strain dcg1, hits give low values 1.01 | locus YJL092W, strain hpr5, hits give low values 0.948 | locus YJL095W, strain BCK1 (second series), hits give low values 0.95 | locus YJL095W, strain BCK1, hits give low values 0.96 and 0.964 | locus YJL115W, strain asf1, hits give low values 0.936 | locus YJL129C, strain trk1, hits give low values 0.937 | locus YJL134W, strain LCB3, hits give low values 0.996 | locus YJL154C, strain vps35, hits give low values 0.942 | locus YJL166W, strain qcr8, hits give low values 0.913 | locus YJL168C, strain set2, hits give low values 1 | locus YJL187C, strain SWE1 (second series), hits give low values 0.972 | locus YJL187C, strain SWE1, hits give low values 0.948 | locus YJR043C, strain POL32, hits give low values 0.966 | locus YJR066W, strain TOR1, hits give low values 0.893 | locus YKL009W, strain mrt4, hits give low values 0.925 | locus YKL068W, hits give low values 1 | locus YKL085W, strain MDH1 (second series), hits give low values 0.997 | locus YKL085W, strain MDH1, hits give low values 0.997 | locus YKL160W, strain elf1, hits give low values 0.939 | locus YKL190W, strain CNB1, hits give low values 1 | locus YKR001C, strain vps1, hits give low values 0.93 | locus YKR026C, strain gcn3, hits give low values 0.942 | locus YKR091W, strain srl3, hits give low values 0.96 | locus YLL001W, strain dnm1, hits give low values 0.931 | locus YLL041C, strain sdh2, hits give low values 0.96 | locus YLR027C, strain aat2, hits give low values 0.925 | locus YLR039C, strain RIC1, hits give low values 1.01 | locus YLR058C, strain SHM2, hits give low values 0.99 | locus YLR102C, strain apc9, hits give low values 0.975 | locus YLR113W, strain HOG1, hits give low values 0.981 | locus YLR221C, strain rsa3, hits give low values 0.947 | locus YLR258W, strain gsy2, hits give low values 0.934 | locus YLR262C, strain YPT6 (second series), hits give low values 0.902 | locus YLR262C, strain YPT6, hits give low values 1.06 | locus YLR268W, strain sec22, hits give low values 0.965 | locus YLR330W, strain CHS5, hits give low values 0.925 | locus YLR342W, strain FKS1 (second series), hits give low values 0.975 | locus YLR342W, strain FKS1, hits give low values 0.94 | locus YLR357W, strain rsc2, hits give low values 0.88 | locus YLR370C, strain arc18, hits give low values 0.941 | locus YLR371W, strain rom2, hits give low values 0.965 | locus YLR384C, strain iki3, hits give low values 0.944 | locus YLR418C, strain cdc73, hits give low values 0.943 | locus YML016C, strain PPZ1, hits give low values 0.991 | locus YML032C, strain rad52, hits give low values 0.997 | locus YML120C, strain ndi1, hits give low values 0.946 | locus YML124C, strain tub3, hits give low values 1.01 | locus YMR058W, strain fet3, hits give low values 0.928 | locus YMR078C, strain ctf18, hits give low values 0.982 | locus YMR125W, strain sto1, hits give low values 0.927 | locus YMR129W, hits give low values 0.949 | locus YMR205C, strain PFK2, hits give low values 0.898 | locus YMR223W, strain ubp8, hits give low values 1.02 | locus YMR231W, strain pep5, hits give low values 0.974 | locus YMR307W, strain GAS1, hits give low values 1.06 | locus YNL067W, strain RPL9B, hits give low values 0.99 | locus YNL183C, strain NPR1, hits give low values 0.885 | locus YNL209W, strain ssb2, hits give low values 0.956 | locus YNL233W, strain BNI4, hits give low values 0.914 | locus YNL248C, strain rpa49, hits give low values 0.95 | locus YNL250W, strain rad50, hits give low values 0.957 | locus YNL271C, strain bni1, hits give low values 1.02 | locus YNL298W, strain CLA4, hits give low values 0.995 | locus YNL307C, strain MCK1, hits give low values 0.987 | locus YNL322C, strain KRE1 (second series), hits give low values 0.948 | locus YNL322C, strain KRE1, hits give low values 1 | locus YNR049C, strain mso1, hits give low values 0.937 | locus YNR052C, strain pop2, hits give low values 1.02 | locus YOL012C, strain htz1 1.07 | locus YOL147C, strain pex11, hits give low values 0.997 | locus YOR001W, strain rrp6, hits give low values 0.95 | locus YOR061W, strain CKA2, hits give low values 1.01 | locus YOR069W, strain VPS5, hits give low values 0.99 | locus YOR070C, strain gyp1, hits give low values 0.941 | locus YOR080W, strain dia2, hits give low values 0.961 | locus YOR083W, strain WHI5, hits give low values 0.954 | locus YOR106W, strain vam3, hits give low values 0.905 | locus YOR136W, strain idh2, hits give low values 0.988 | locus YOR144C, strain elg1, hits give low values 0.997 | locus YOR184W, strain ser1, hits give low values 0.979 | locus YOR231W, strain MKK1, hits give low values 0.952 | locus YOR265W, strain rbl2, hits give low values 0.949 | locus YOR316C, strain cot1, hits give low values 0.996 | locus YPL051W, strain arl3, hits give low values 0.945 | locus YPL055C, strain LGE1, hits give low values 0.934 | locus YPL078C, strain atp4, hits give low values 0.922 | locus YPL106C, strain sse1, hits give low values 0.873 | locus YPL240C, strain hsp82, hits give low values 0.972 | locus YPL241C, strain CIN2, hits give low values 0.997 | locus YPL256C, strain CLN2, hits give low values 0.962 | locus YPR119W, strain clb2, hits give low values 1 | locus YPR141C, strain kar3, hits give low values 1.02 | locus YPR163C, strain tif3, hits give low values 1 | locus YPR167C, strain met16, hits give low values 1.02 | strain wtn01, hits give low values 0.944
